“And” between values parts separate entries of the source, which are not always exact repeats. Identical values can stand only once. Among all 5,500 compounds or so, about 2,000 (36%) were called active. Roughly 18% stayed inconclusive and do not appear here. No stated cut-off is given here; in the data, active means normalized growth mostly below about 0.91 (no sharp cut-off); inconclusive means no clear call, values can overlap the other calls; inactive means mostly above about 0.92. The list shows a part of the results.
Assay: chemical genetic growth profiling, strain panel (AID 1159580);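 further: tested at 20 µM; growth read once vehicle control cultures reached saturation at 30 °C; 1 = growth at the plate median or of vehicle wells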
Settings: growth OD
[1] = S. cerevisiae deletion strains, locus YDL101C, strain DUN1, stronger effect = lower value
[2] = S. cerevisiae deletion strains, locus YHR030C, strain SLT2, stronger effect = lower value
[3] = S. cerevisiae deletion strains, locus YHR079C, strain IRE1, stronger effect = lower value
[4] = S. cerevisiae deletion strains, locus YJL095W, strain BCK1, stronger effect = lower value
[5] = S. cerevisiae deletion strains, locus YJR066W, strain TOR1, stronger effect = lower value
[6] = S. cerevisiae deletion strains, locus YLR113W, strain HOG1, stronger effect = lower value
[7] = S. cerevisiae deletion strains, locus YNL183C, strain NPR1, stronger effect = lower value
[8] = S. cerevisiae deletion strains, locus YOR061W, strain CKA2, stronger effect = lower value
[9] = S. cerevisiae deletion strains, locus YOR231W, strain MKK1, stronger effect = lower value
[10] = S. cerevisiae deletion strains, locus YPL256C, strain CLN2, stronger effect = lower value

Measured: normalized growth

CC(=O)C(Sc1nc2ccccc2s1)C(C)=O
active: S. cerevisiae deletion strains, locus YER123W, strain YCK3, stronger effect = lower value 0.595 | S. cerevisiae deletion strains, locus YGR092W, strain DBF2, stronger effect = lower value 0.343 | [2] 0.63 | S. cerevisiae deletion strains, locus YJL157C, strain FAR1, stronger effect = lower value 0.68 | S. cerevisiae deletion strains, locus YKL067W, strain YNK1, stronger effect = lower value 0.694 | [6] 0.591 | S. cerevisiae deletion strains, locus YNL006W, strain LST8, stronger effect = lower value 0.901 | [7] 0.561 | [10] 0.6
inactive: S. cerevisiae deletion strains, locus YAR019C, strain CDC15, stronger effect = lower value 0.896 | S. cerevisiae deletion strains, locus YBL105C, strain PKC1, stronger effect = lower value 0.919 | S. cerevisiae deletion strains, locus YBR135W, strain CKS1, stronger effect = lower value 0.915 | S. cerevisiae deletion strains, locus YBR136W, strain MEC1, stronger effect = lower value 0.923 | S. cerevisiae deletion strains, locus YBR160W, strain CDC28, stronger effect = lower value 0.909 | S. cerevisiae deletion strains, locus YDL017W, strain CDC7, stronger effect = lower value 0.919 | S. cerevisiae deletion strains, locus YDL028C, strain MPS1, stronger effect = lower value 0.906 | [1] 0.979 | S. cerevisiae deletion strains, locus YDL108W, strain KIN28, stronger effect = lower value 0.93 | S. cerevisiae deletion strains, locus YDL132W, strain cdc53, stronger effect = lower value 0.91 | S. cerevisiae deletion strains, locus YDL214C, strain PRR2, stronger effect = lower value 0.713 | S. cerevisiae deletion strains, locus YDR052C, strain DBF4, stronger effect = lower value 0.916 | S. cerevisiae deletion strains, locus YDR054C, strain cdc34, stronger effect = lower value 0.906 | S. cerevisiae deletion strains, locus YDR226W, strain ADK1, stronger effect = lower value 0.937 | S. cerevisiae deletion strains, locus YDR477W, strain SNF1, stronger effect = lower value 0.778 | S. cerevisiae deletion strains, locus YER133W, strain GLC7, stronger effect = lower value 0.812 | S. cerevisiae deletion strains, locus YFL009W, strain cdc4, stronger effect = lower value 0.892 | S. cerevisiae deletion strains, locus YFL029C, strain CAK1, stronger effect = lower value 0.9 | S. cerevisiae deletion strains, locus YFR003C, strain YPI1, stronger effect = lower value 0.926 | S. cerevisiae deletion strains, locus YFR019W, strain FAB1, stronger effect = lower value 0.836 | S. cerevisiae deletion strains, locus YFR028C, strain CDC14, stronger effect = lower value 0.922 | S. cerevisiae deletion strains, locus YGR040W, strain KSS1, stronger effect = lower value 0.798 | S. cerevisiae deletion strains, locus YGR052W, strain FMP48, stronger effect = lower value 0.667 | [3] 0.547 | S. cerevisiae deletion strains, locus YHR082C, strain KSP1, stronger effect = lower value 0.785 | S. cerevisiae deletion strains, locus YHR205W, strain SCH9, stronger effect = lower value 0.948 | S. cerevisiae deletion strains, locus YIL147C, strain SLN1, stronger effect = lower value 0.921 | [4] 0.521 | S. cerevisiae deletion strains, locus YJL128C, strain PBS2, stronger effect = lower value 0.918 | S. cerevisiae deletion strains, locus YJR016C, strain ILV3, stronger effect = lower value 0.916 | S. cerevisiae deletion strains, locus YJR066W, strain TOR1 (second series), stronger effect = lower value 0.795 | [5] 0.682 | S. cerevisiae deletion strains, locus YKL048C, strain ELM1, stronger effect = lower value 0.929 | S. cerevisiae deletion strains, locus YKL101W, strain HSL1, stronger effect = lower value 0.866 | S. cerevisiae deletion strains, locus YKL193C, strain SDS22, stronger effect = lower value 0.907 | S. cerevisiae deletion strains, locus YKL203C, strain TOR2, stronger effect = lower value 0.879 | S. cerevisiae deletion strains, locus YLR133W, strain CKI1, stronger effect = lower value 0.765 | S. cerevisiae deletion strains, locus YLR403W, strain SFP1, stronger effect = lower value 0.764 | S. cerevisiae deletion strains, locus YML070W, strain DAK1, stronger effect = lower value 0.699 | S. cerevisiae deletion strains, locus YMR001C, strain CDC5, stronger effect = lower value 0.91 | S. cerevisiae deletion strains, locus YMR205C, strain PFK2 (second series), stronger effect = lower value 0.749 | S. cerevisiae deletion strains, locus YMR277W, strain FCP1, stronger effect = lower value 0.892 | S. cerevisiae deletion strains, locus YNL020C, strain ARK1, stronger effect = lower value 0.739 | S. cerevisiae deletion strains, locus YNL161W, strain CBK1, stronger effect = lower value 0.906 | S. cerevisiae deletion strains, locus YNL207W, strain RIO2, stronger effect = lower value 0.937 | S. cerevisiae deletion strains, locus YNL222W, strain SSU72, stronger effect = lower value 0.907 | S. cerevisiae deletion strains, locus YNL307C, strain MCK1 (second series), stronger effect = lower value 0.807 | S. cerevisiae deletion strains, locus YOL078W, strain AVO1, stronger effect = lower value 0.908 | S. cerevisiae deletion strains, locus YOL136C, strain PFK27, stronger effect = lower value 0.694 | [8] 0.752 | S. cerevisiae deletion strains, locus YOR119C, strain RIO1, stronger effect = lower value 0.827 | [9] 0.591 | S. cerevisiae deletion strains, locus YOR329C, strain SCD5, stronger effect = lower value 0.925 | S. cerevisiae deletion strains, locus YPL031C, strain PHO85, stronger effect = lower value 0.729 | S. cerevisiae deletion strains, locus YPL153C, strain RAD53, stronger effect = lower value 0.734 | S. cerevisiae deletion strains, locus YPL204W, strain HRR25, stronger effect = lower value 0.757 | S. cerevisiae deletion strains, locus YPL209C, strain IPL1, stronger effect = lower value 0.914 | S. cerevisiae deletion strains, locus YPR025C, strain CCL1, stronger effect = lower value 0.916 | S. cerevisiae deletion strains, locus YPR106W, strain ISR1, stronger effect = lower value 0.945 | S. cerevisiae deletion strains, locus YPR111W, strain DBF20, stronger effect = lower value 0.946 | S. cerevisiae deletion strains, strain NNK1, stronger effect = lower value 0.948 | S. cerevisiae deletion strains, strain TSCII, stronger effect = lower value 0.891

CC(C)C1=CC2=CCC3[C@](C)(CCC[C@]3(C)C(=O)O)C2CC1 (stereo partly specified)
active: S. cerevisiae deletion strains, locus YDR162C, strain NBP2, stronger effect = lower value 0.724 | [3] 0.851 | S. cerevisiae deletion strains, locus YLR039C, strain RIC1, stronger effect = lower value 0.637 | S. cerevisiae deletion strains, locus YLR262C, strain YPT6, stronger effect = lower value 0.542 | S. cerevisiae deletion strains, locus YLR418C, strain cdc73, stronger effect = lower value 0.781 | S. cerevisiae deletion strains, locus YMR307W, strain GAS1, stronger effect = lower value 0.502 | S. cerevisiae deletion strains, locus YOR184W, strain ser1, stronger effect = lower value 0.801 | [9] 0.859 | [10] 0.824
inactive: S. cerevisiae deletion strains, locus YAL013W, strain DEP1, stronger effect = lower value 0.957 | S. cerevisiae deletion strains, locus YBR021W, strain FUR4, stronger effect = lower value 1.03 | S. cerevisiae deletion strains, locus YBR229C, strain ROT2, stronger effect = lower value 0.935 | S. cerevisiae deletion strains, locus YCL029C, strain bik1, stronger effect = lower value 0.995 | S. cerevisiae deletion strains, locus YDL035C, strain GPR1, stronger effect = lower value 0.918 | S. cerevisiae deletion strains, locus YDL074C, strain BRE1, stronger effect = lower value 0.923 | [1] 0.946 | S. cerevisiae deletion strains, locus YDL134C, strain PPH21, stronger effect = lower value 0.935 | S. cerevisiae deletion strains, locus YDL185W, strain tfp1, stronger effect = lower value 0.975 | S. cerevisiae deletion strains, locus YDL192W, strain arf1, stronger effect = lower value 0.939 | S. cerevisiae deletion strains, locus YDR101C, strain arx1, stronger effect = lower value 1.05 | S. cerevisiae deletion strains, locus YDR150W, strain NUM1, stronger effect = lower value 0.981 | S. cerevisiae deletion strains, locus YDR318W, strain mcm21, stronger effect = lower value 0.925 | S. cerevisiae deletion strains, locus YDR388W, stronger effect = lower value 0.981 | S. cerevisiae deletion strains, locus YDR502C, strain sam2, stronger effect = lower value 0.952 | S. cerevisiae deletion strains, locus YEL061C, strain CIN8, stronger effect = lower value 0.97 | S. cerevisiae deletion strains, locus YER110C, stronger effect = lower value 0.99 | S. cerevisiae deletion strains, locus YER155C, strain BEM2, stronger effect = lower value 1.02 | S. cerevisiae deletion strains, locus YER167W, strain BCK2, stronger effect = lower value 0.994 | S. cerevisiae deletion strains, locus YGL078C, strain dbp3, stronger effect = lower value 0.978 | S. cerevisiae deletion strains, locus YGL086W, strain mad1, stronger effect = lower value 1.02 | S. cerevisiae deletion strains, locus YGL248W, strain PDE1, stronger effect = lower value 0.928 | S. cerevisiae deletion strains, locus YGR135W, strain pre9, stronger effect = lower value 0.94 | S. cerevisiae deletion strains, locus YGR252W, strain gcn5, stronger effect = lower value 0.986 | S. cerevisiae deletion strains, locus YHR079C, strain IRE1 (second series), stronger effect = lower value 0.974 | S. cerevisiae deletion strains, locus YHR094C, strain hxt1, stronger effect = lower value 0.976 | S. cerevisiae deletion strains, locus YHR129C, strain ARP1, stronger effect = lower value 0.967 | S. cerevisiae deletion strains, locus YHR200W, strain rpn10, stronger effect = lower value 0.995 | S. cerevisiae deletion strains, locus YIL066C, strain RNR3, stronger effect = lower value 0.937 | S. cerevisiae deletion strains, locus YIL073C, strain SPO22, stronger effect = lower value 0.902 | S. cerevisiae deletion strains, locus YIL125W, strain kgd1, stronger effect = lower value 1 | S. cerevisiae deletion strains, locus YIR030C, strain dcg1, stronger effect = lower value 0.974 | S. cerevisiae deletion strains, locus YJL134W, strain LCB3, stronger effect = lower value 0.977 | S. cerevisiae deletion strains, locus YJL168C, strain set2, stronger effect = lower value 0.977 | S. cerevisiae deletion strains, locus YJL187C, strain SWE1 (second series), stronger effect = lower value 0.96 | S. cerevisiae deletion strains, locus YJR043C, strain POL32, stronger effect = lower value 1.02 | [5] 0.857 | S. cerevisiae deletion strains, locus YKL009W, strain mrt4, stronger effect = lower value 0.958 | S. cerevisiae deletion strains, locus YKL068W, stronger effect = lower value 0.971 | S. cerevisiae deletion strains, locus YKL085W, strain MDH1 (second series), stronger effect = lower value 0.966 | S. cerevisiae deletion strains, locus YKL085W, strain MDH1, stronger effect = lower value 0.966 | S. cerevisiae deletion strains, locus YKL190W, strain CNB1, stronger effect = lower value 0.958 | S. cerevisiae deletion strains, locus YKR001C, strain vps1, stronger effect = lower value 1.01 | S. cerevisiae deletion strains, locus YLR058C, strain SHM2, stronger effect = lower value 0.944 | S. cerevisiae deletion strains, locus YLR102C, strain apc9, stronger effect = lower value 0.985 | [6] 0.859 | S. cerevisiae deletion strains, locus YLR268W, strain sec22, stronger effect = lower value 1.01 | S. cerevisiae deletion strains, locus YLR330W, strain CHS5, stronger effect = lower value 0.984 | S. cerevisiae deletion strains, locus YLR342W, strain FKS1 (second series), stronger effect = lower value 0.859 | S. cerevisiae deletion strains, locus YLR371W, strain rom2, stronger effect = lower value 0.992 | S. cerevisiae deletion strains, locus YML016C, strain PPZ1, stronger effect = lower value 0.966 | S. cerevisiae deletion strains, locus YML032C, strain rad52, stronger effect = lower value 0.949 | S. cerevisiae deletion strains, locus YML124C, strain tub3, stronger effect = lower value 0.979 | S. cerevisiae deletion strains, locus YMR078C, strain ctf18, stronger effect = lower value 0.974 | S. cerevisiae deletion strains, locus YMR223W, strain ubp8, stronger effect = lower value 0.923 | S. cerevisiae deletion strains, locus YNL067W, strain RPL9B, stronger effect = lower value 0.972 | S. cerevisiae deletion strains, locus YNL153C, strain GIM3, stronger effect = lower value 0.967 | [7] 0.894 | S. cerevisiae deletion strains, locus YNL233W, strain BNI4, stronger effect = lower value 0.987 | S. cerevisiae deletion strains, locus YNL250W, strain rad50, stronger effect = lower value 0.963 | S. cerevisiae deletion strains, locus YNL271C, strain bni1, stronger effect = lower value 0.963 | S. cerevisiae deletion strains, locus YNL298W, strain CLA4, stronger effect = lower value 0.995 | S. cerevisiae deletion strains, locus YNL307C, strain MCK1, stronger effect = lower value 0.945 | S. cerevisiae deletion strains, locus YNR052C, strain pop2, stronger effect = lower value 0.95 | S. cerevisiae deletion strains, locus YOL006C, strain TOP1, stronger effect = lower value 0.937 | S. cerevisiae deletion strains, locus YOL012C, strain htz1 1.21 | S. cerevisiae deletion strains, locus YOL147C, strain pex11, stronger effect = lower value 0.987 | [8] 0.921 | S. cerevisiae deletion strains, locus YOR069W, strain VPS5, stronger effect = lower value 0.972 | S. cerevisiae deletion strains, locus YOR136W, strain idh2, stronger effect = lower value 0.999 | S. cerevisiae deletion strains, locus YOR144C, strain elg1, stronger effect = lower value 0.982 | S. cerevisiae deletion strains, locus YOR316C, strain cot1, stronger effect = lower value 0.979 | S. cerevisiae deletion strains, locus YPL241C, strain CIN2, stronger effect = lower value 0.967 | S. cerevisiae deletion strains, locus YPR119W, strain clb2, stronger effect = lower value 0.977 | S. cerevisiae deletion strains, locus YPR141C, strain kar3, stronger effect = lower value 0.958 | S. cerevisiae deletion strains, locus YPR163C, strain tif3, stronger effect = lower value 0.976 | S. cerevisiae deletion strains, locus YPR167C, strain met16, stronger effect = lower value 0.98 | S. cerevisiae deletion strains, strain wtn01, stronger effect = lower value 1.06 | S. cerevisiae strains, strain wild type, stronger effect = lower value 0.962
0.996 (inactive) and 0.843 (active): [2]
0.782 (active) and 0.89 (inactive): [4]
